Data published in PubChem BioAssay (EPA / NIEHS).
Records with an inconclusive call do not appear. The source made the active and inactive calls. How the source made its calls, unless noted: active means hit-call score of the fitted dose curve at least 0.9, where 1 is the maximum; inactive means score below 0.9.

What was measured:
[1] = ACEA_ER_80hr: ACEA Biosciences xCELLigence Real-Time Cell Analysis on Estrogen Receptor Agonism for Proliferation (AID 2282667; active means hit-call score of the fitted dose curve at least 0.9, where 1 is the maximum); conditions: T47D proliferation, impedance (xCELLigence), 80 h
Procedure, shortened: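 Cell-growth kinetics were measured by impedance in T47D cells treated continuously with compound (top 100 uM final, 1:4 steps, 8 points). Activity at 80 h was scored as signal gain over the DMSO baseline.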

[2] = ATG_CRE_CIS: Attagene CIS-FACTORIAL HepG2 Assay for human cAMP Responsive Element (CRE) binding protein 3 (AID 2282926); conditions: HepG2 CRE cis-reporter, Attagene multiplexed mRNA; actives raise or lower the signal
Procedure, shortened: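 We dosed HepG2 cells bearing multiple cis-promoter reporter units for 24 h and measured reporter mRNA by RT-PCR with capillary electrophoresis detection. Bidirectional concentration-response fitting used DMSO as negative control.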

[3] = molecular target: CCAAT/enhancer-binding protein beta (Homo sapiens) (UniProt P17676); assay: ATG_C_EBP_CIS: Attagene CIS-FACTORIAL HepG2 Assay for human CCAAT/Enhancer Binding Protein (C/EBP) beta (AID 2282927); conditions: HepG2 Attagene cis-factorial transcription factor reporter; actives raise or lower the signal
Procedure, shortened: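 Chemical-treated HepG2 cells (24 h) bearing cis-regulated reporter constructs were processed for total RNA, then reverse transcription, PCR amplification, fluorescent primer extension and fragment analysis; gain- and loss-of-signal were fitted against DMSO.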

[4] = ATG_CMV_CIS: Attagene CIS-FACTORIAL HepG2 Assay for human CMV (Internal Marker) (AID 2282928); conditions: HepG2 CMV promoter reporter, transcription factor profiling; actives raise or lower the signal;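 further: endpoint acts as a background internal control marker rather than a target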
Procedure, shortened: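 Cell system: HepG2, transiently transfected multiple reporter units under cis promoters. Exposure: 24 h. Detection: RT-PCR, FAM labeling, HpaI digestion, capillary electrophoresis. Analysis: bidirectional, DMSO baseline.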

[5] = ATG_DR4_LXR_CIS: Attagene CIS-FACTORIAL HepG2 Assay for human Liver X Receptor (LXR), DR4 submotif (AID 2282929); conditions: HepG2 Attagene DR4 cis-reporter, mRNA transcription; actives raise or lower the signal
Procedure, shortened: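 Measures endogenous transcription factor activity via a DR4-driven reporter transcript in human HepG2 cells. Compounds incubated 24 h; mRNA quantified by RT-PCR and capillary electrophoresis, analysed as gain or loss of signal versus DMSO.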

[6] = molecular target: Aryl hydrocarbon receptor (Homo sapiens) (UniProt P35869); assay: ATG_Ahr_CIS: Attagene CIS-FACTORIAL HepG2 Assay for human Aryl Hydrocarbon Receptor (Ahr) (AID 2282930); conditions: HepG2 AhR cis-factorial reporter transcription; actives raise or lower the signal
Procedure, shortened: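 Following 24 h of chemical dosing, transfected HepG2 liver cells with cis-driven reporter units were lysed for RNA; reporter mRNA was quantified via RT-PCR and capillary electrophoresis, and responses fitted bidirectionally from DMSO.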

[7] = ATG_AP_1_CIS: Attagene CIS-FACTORIAL HepG2 Assay for human Activator Protein 1 (AP-1) (AID 2282931); conditions: HepG2 Attagene cis-factorial AP-1 reporter mRNA; actives raise or lower the signal
Procedure, shortened: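 Bidirectional concentration-response fitting against DMSO controls. Underlying signal: reporter mRNA from cis-promoter constructs in transiently transfected HepG2, measured after 24 h by RT-PCR and capillary electrophoresis.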

[8] = ATG_AP_2_CIS: Attagene CIS-FACTORIAL HepG2 Assay for human Activator Protein 2 (AP-2) (AID 2282932); conditions: HepG2 AP-2 cis-reporter, Attagene transcription factor profiling; actives raise or lower the signal
Procedure, shortened: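 HepG2 cells were transiently transfected with multiple cis-promoter reporter transcription units and dosed for 24 h. Reporter mRNA was measured by RT-PCR with capillary electrophoresis fluorescence; bidirectional fits relative to DMSO baseline.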

[9] = ATG_BRE_CIS: Attagene CIS-FACTORIAL HepG2 Assay for human Bone Morphogenetic Protein (BMP) Response Element (BRE) (AID 2282933); conditions: HepG2 BMP response element reporter, Attagene transcription factor profiling; actives raise or lower the signal
Procedure, shortened: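 Transient MRTU transfection of human HepG2 liver cells; 24 h compound treatment; total RNA isolated, reverse-transcribed, PCR-amplified, 6-FAM labelled, HpaI-cut, capillary electrophoresis. DMSO = negative control/baseline, bidirectional fit.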

[10] = molecular target: Retinoic acid receptor alpha (Homo sapiens) (UniProt P10276); assay: ATG_DR5_RAR_CIS: Attagene CIS-FACTORIAL HepG2 Assay for human Retinoic Acid Receptor Alpha (RARE), DR5 submotif (AID 2282934); conditions: HepG2 Attagene cis-factorial RARE DR5 reporter, mRNA; actives raise or lower the signal
Procedure, shortened: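 Transfected HepG2 reporter cells are exposed to chemicals for 24 h. Then RNA is extracted and the DR5 element reporter transcript is measured by RT-PCR and capillary electrophoresis, with bidirectional curve fitting relative to DMSO.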

[11] = molecular target: Transcription factor E2F1 (Homo sapiens) (UniProt Q01094); assay: ATG_E2F_CIS: Attagene CIS-FACTORIAL HepG2 Assay for human E2F Transcription Factor 1 (AID 2282935); conditions: HepG2 Attagene cis-reporter, E2F reporter RNA transcripts; actives raise or lower the signal
Procedure, shortened: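 HepG2 cells transiently transfected with multiplexed cis-element reporter units, dosed for 24 h. Reporter mRNA measured by RT-PCR, 6-FAM primer-extension labeling, HpaI digestion and capillary electrophoresis; bidirectional fit versus DMSO baseline.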

[12] = ATG_E_Box_CIS: Attagene CIS-FACTORIAL HepG2 Assay for human Enhancer Box (E-box) (AID 2282936); conditions: HepG2 E-box cis-reporter transcription, actives raise or lower the signal
Procedure, shortened: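 HepG2 cells transiently transfected with multiplexed cis-element reporter units sensing endogenous transcription factor activity; 24 h compound exposure. Reporter mRNA measured by RT-PCR, 6-FAM primer extension, HpaI digestion and capillary electrophoresis; bidirectional fit versus DMSO.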

[13] = ATG_M_61_CIS: Attagene CIS-FACTORIAL HepG2 Assay for M61 Transcription Factor (Internal Marker) (AID 2282937); conditions: HepG2 Attagene CIS-FACTORIAL M61 internal marker reporter; actives raise or lower the signal
Procedure, shortened: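 Fluorescence from labelled cDNA fragments, separated by capillary electrophoresis, quantifies reporter induction. HepG2 cells bearing transiently transfected cis-promoter MRTUs were incubated with test chemical for 24 h; DMSO defined baseline for gain/loss fitting.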

[14] = ATG_EGR_CIS: Attagene CIS-FACTORIAL HepG2 Assay for human Early Growth Response 1 (EGR1) (AID 2282938); conditions: HepG2 Attagene CIS-FACTORIAL EGR reporter mRNA; actives raise or lower the signal
Procedure, shortened: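 Cell-based multiplex transcription assay: HepG2 carrying transfected cis-element reporter units, 24 h chemical treatment. Fluorescence from capillary electrophoresis of RT-PCR products gives mRNA levels; fitting is bidirectional relative to DMSO.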

[15] = ATG_M_19_CIS: Attagene CIS-FACTORIAL HepG2 Assay for M19 Transcription Factor (Internal Marker) (AID 2282939); conditions: HepG2 Attagene CIS-FACTORIAL M19 internal marker reporter; actives raise or lower the signal
Procedure, shortened: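 Transfect HepG2 with MRTU reporter library → dose chemical, 24 h → isolate total RNA, reverse-transcribe with oligo(dT) → PCR, 6-FAM label, HpaI cut (2 h, 37 C) → capillary electrophoresis. Bidirectional fit vs DMSO.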

[16] = ATG_ERE_CIS: Attagene CIS-FACTORIAL HepG2 Assay for Estrogen Response Element (ERE) (AID 2282940); conditions: HepG2 ERE cis-reporter, Attagene RNA transcript; actives raise or lower the signal
Procedure, shortened: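 Transient MRTU transfection of human HepG2; cis-element promoters; 24 h dosing; total RNA → RT (oligo dT) → PCR → 6-FAM primer extension → HpaI digest → CE fluorescence. Bidirectional fit, DMSO baseline.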

[17] = ATG_Ets_CIS: Attagene CIS-FACTORIAL HepG2 Assay for human Erythroblast Transformation Specific (ETS) (AID 2282941); conditions: HepG2 ETS cis-reporter transcription, actives raise or lower the signal
Procedure, shortened: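 After transient cis-reporter transfection, HepG2 cells receive test chemical for 24 h. Reporter mRNA levels, measured by RT-PCR and capillary electrophoresis fluorescence, are analysed bidirectionally relative to the DMSO baseline.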

[18] = molecular target: Hepatocyte nuclear factor 3-beta (Homo sapiens) (UniProt Q9Y261); assay: ATG_FoxA2_CIS: Attagene CIS-FACTORIAL HepG2 Assay for human Forkhead box A2 (FOXA2) (AID 2282942); conditions: HepG2 cis-reporter transcription factor activity, 24 h; actives raise or lower the signal
Procedure, shortened: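 In transiently transfected human HepG2 cells, promoter-driven reporter mRNA levels after 24 h chemical exposure are determined via RT-PCR with capillary electrophoresis. DMSO serves as baseline for bidirectional fitting.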

[19] = ATG_FoxO_CIS: Attagene CIS-FACTORIAL HepG2 Assay for human Forkhead box O (FoxO) (AID 2282943); conditions: HepG2 Attagene cis-reporter, FoxO element, mRNA; actives raise or lower the signal
Procedure, shortened: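 24 h chemical exposure, HepG2 with transient cis-MRTU transfection. RNA extraction, oligo(dT) RT, reporter-specific PCR, primer-extension labelling, HpaI digestion, CE fragment analysis; bidirectional fit, DMSO baseline.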

[20] = ATG_GATA_CIS: Attagene CIS-FACTORIAL HepG2 Assay for human GATA Binding Protein (AID 2282944); conditions: HepG2 GATA cis-element reporter, Attagene multiplex mRNA; actives raise or lower the signal
Procedure, shortened: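 Transient MRTU transfection, HepG2, 24 h compound exposure. Total RNA → oligo(dT) RT → PCR → 6-FAM primer extension → HpaI cut → CE. Bidirectional fit vs DMSO.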

Measured: AC50

CCAAT/enhancer-binding protein beta (Homo sapiens), sequence (P17676 whole entry, looked up, the tested form may be a part): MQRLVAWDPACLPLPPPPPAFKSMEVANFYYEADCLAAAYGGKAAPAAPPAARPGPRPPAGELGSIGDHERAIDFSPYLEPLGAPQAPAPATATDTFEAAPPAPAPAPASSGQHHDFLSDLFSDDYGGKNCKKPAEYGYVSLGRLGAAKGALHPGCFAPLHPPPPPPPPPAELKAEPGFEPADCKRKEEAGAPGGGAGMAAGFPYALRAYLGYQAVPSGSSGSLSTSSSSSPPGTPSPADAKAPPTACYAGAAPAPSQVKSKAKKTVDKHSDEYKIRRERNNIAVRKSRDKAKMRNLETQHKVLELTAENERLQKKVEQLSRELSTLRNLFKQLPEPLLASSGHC
Retinoic acid receptor alpha (Homo sapiens), sequence (P10276 whole entry, looked up): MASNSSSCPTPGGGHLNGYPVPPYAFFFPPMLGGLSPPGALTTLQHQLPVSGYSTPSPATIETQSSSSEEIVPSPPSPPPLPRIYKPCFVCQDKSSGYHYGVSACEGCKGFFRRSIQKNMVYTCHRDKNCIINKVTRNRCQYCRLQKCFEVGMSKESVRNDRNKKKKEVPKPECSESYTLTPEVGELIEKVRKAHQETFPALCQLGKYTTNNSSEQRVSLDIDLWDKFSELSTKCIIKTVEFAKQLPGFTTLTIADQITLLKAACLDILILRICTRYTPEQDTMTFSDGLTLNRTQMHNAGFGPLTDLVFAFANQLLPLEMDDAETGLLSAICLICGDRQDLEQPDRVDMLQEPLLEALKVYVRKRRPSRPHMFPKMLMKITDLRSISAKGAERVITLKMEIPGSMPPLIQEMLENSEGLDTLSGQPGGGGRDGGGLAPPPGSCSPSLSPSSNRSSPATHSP
Aryl hydrocarbon receptor (Homo sapiens), sequence (P35869 whole entry, looked up): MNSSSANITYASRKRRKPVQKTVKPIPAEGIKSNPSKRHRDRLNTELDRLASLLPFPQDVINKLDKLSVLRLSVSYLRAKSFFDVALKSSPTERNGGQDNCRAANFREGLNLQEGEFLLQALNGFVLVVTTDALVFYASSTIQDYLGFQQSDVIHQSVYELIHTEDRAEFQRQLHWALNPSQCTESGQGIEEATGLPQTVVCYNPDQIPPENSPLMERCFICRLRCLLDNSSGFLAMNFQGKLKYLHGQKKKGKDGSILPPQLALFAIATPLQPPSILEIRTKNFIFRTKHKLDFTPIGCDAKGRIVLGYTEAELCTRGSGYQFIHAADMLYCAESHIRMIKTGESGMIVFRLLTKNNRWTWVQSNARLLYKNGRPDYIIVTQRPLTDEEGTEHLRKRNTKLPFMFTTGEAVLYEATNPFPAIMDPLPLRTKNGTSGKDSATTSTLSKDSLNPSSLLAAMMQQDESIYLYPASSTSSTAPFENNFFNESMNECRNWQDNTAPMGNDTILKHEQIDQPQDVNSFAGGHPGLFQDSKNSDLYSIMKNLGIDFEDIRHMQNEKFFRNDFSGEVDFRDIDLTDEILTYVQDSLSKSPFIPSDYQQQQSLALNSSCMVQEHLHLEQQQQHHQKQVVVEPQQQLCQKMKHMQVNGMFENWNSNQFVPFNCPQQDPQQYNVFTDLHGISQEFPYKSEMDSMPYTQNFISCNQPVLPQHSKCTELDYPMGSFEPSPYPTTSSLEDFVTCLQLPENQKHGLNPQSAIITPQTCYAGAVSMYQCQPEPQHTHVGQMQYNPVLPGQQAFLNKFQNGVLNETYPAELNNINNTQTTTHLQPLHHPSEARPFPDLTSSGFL
Transcription factor E2F1 (Homo sapiens), sequence (Q01094 whole entry, looked up): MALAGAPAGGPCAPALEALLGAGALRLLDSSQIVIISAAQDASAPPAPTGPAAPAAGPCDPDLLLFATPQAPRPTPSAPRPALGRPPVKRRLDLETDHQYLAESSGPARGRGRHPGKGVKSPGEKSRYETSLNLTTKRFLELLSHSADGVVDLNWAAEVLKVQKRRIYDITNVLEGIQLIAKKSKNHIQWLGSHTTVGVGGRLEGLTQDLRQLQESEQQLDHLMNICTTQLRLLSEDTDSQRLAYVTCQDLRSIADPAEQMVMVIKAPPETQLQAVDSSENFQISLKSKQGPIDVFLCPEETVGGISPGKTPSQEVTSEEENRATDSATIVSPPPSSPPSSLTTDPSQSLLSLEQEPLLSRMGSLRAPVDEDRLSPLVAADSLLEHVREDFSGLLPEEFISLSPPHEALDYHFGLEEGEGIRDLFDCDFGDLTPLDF
Hepatocyte nuclear factor 3-beta (Homo sapiens), sequence (Q9Y261 whole entry, looked up): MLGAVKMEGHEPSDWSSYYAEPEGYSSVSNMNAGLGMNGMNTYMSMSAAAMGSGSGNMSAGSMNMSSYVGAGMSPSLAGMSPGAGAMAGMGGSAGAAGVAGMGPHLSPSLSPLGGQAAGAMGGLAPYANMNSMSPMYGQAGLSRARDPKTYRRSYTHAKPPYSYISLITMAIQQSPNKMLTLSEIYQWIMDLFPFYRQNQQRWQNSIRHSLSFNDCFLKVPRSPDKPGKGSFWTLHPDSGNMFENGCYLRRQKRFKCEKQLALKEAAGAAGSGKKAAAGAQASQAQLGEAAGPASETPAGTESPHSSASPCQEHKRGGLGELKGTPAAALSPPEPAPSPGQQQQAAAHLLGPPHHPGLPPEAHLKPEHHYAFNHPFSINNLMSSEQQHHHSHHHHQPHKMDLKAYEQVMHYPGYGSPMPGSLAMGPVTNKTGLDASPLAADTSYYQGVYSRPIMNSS

C[Si]1(C)O[Si](C)(C)O[Si](C)(C)O[Si](C)(C)O[Si](C)(C)O1
inactive: [1] | [2] | [3] | [4] | [6] | [7] | [8] | [9] | [10] | [11] | [12] | [13] | [14] | [15] | [16] | [17] | [18] | [19] | [20]
active: [5] 36.2 µM

CCCCCC[C@@H](O)C/C=C\CCCCCCCC(=O)OCC(O)CO (some centres not stated)
inactive: [1] | [2] | [3] | [6] | [9] | [10] | [12] | [13] | [15] | [16] | [18]
active: [4] 131 µM | [5] 163 µM | [7] 75.7 µM | [8] 158 µM | [11] 133 µM | [14] 151 µM | [17] 178 µM | [19] 178 µM | [20] 128 µM

CCOC(=O)c1ccc(C)cc1
inactive: [1] | [2] | [3] | [4] | [5] | [6] | [7] | [8] | [9] | [10] | [11] | [12] | [13] | [14] | [15] | [16] | [17] | [18] | [19] | [20]

Oc1ccc(/C=C/c2cc(O)cc(O)c2)cc1
inactive: [1] | [2] | [3] | [6] | [7] | [8] | [9] | [10] | [11] | [12] | [13] | [14] | [15] | [18] | [20]
active: [4] 22.7 µM | [5] 100 µM | [16] 6.81 µM | [17] 153 µM

C1CNCCN1
inactive: [1] | [2] | [3] | [4] | [5] | [6] | [7] | [8] | [9] | [10] | [11] | [12] | [13] | [15] | [16] | [17] | [18] | [19] | [20]

O=C1CCCCCCCCCCCN1
inactive: [2] | [3] | [4] | [5] | [6] | [7] | [8] | [9] | [10] | [11] | [12] | [13] | [14] | [15] | [16] | [18] | [19] | [20]
active: [1] 53.3 µM

CCc1cccc(C)c1N
inactive: [1] | [2] | [3] | [4] | [5] | [6] | [7] | [8] | [9] | [10] | [11] | [12] | [13] | [14] | [15] | [16] | [17] | [18] | [19] | [20]
